# Measured values: PubChem BioAssay
# Where “and” joins values, the source holds several entries; their conditions need not be identical. Identical values can stand only once. Results filed as inconclusive are left out. Calls of active or inactive are those of the source.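 How the source made its calls, unless noted: active means compounds whose cell count with miR-34 switched on is under 0.7 times the count with it off; inactive means the rest.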
# Experiments:
# [1] = target: 6-phosphogluconate dehydrogenase, decarboxylating (Homo sapiens) (UniProt P52209); test: inhibition of human phosphogluconate dehydrogenase – biochemical, recombinant enzyme, NADPH absorbance, primary screen (AID 1159550;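 active means at least 20% inhibition of 6-phosphogluconate dehydrogenase activity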); details: recombinant 6PGD, NADPH absorbance 341 nm; at 10 µM; stronger effect = higher value
# 6-phosphogluconate dehydrogenase, decarboxylating (Homo sapiens), sequence (P52209 whole entry, looked up): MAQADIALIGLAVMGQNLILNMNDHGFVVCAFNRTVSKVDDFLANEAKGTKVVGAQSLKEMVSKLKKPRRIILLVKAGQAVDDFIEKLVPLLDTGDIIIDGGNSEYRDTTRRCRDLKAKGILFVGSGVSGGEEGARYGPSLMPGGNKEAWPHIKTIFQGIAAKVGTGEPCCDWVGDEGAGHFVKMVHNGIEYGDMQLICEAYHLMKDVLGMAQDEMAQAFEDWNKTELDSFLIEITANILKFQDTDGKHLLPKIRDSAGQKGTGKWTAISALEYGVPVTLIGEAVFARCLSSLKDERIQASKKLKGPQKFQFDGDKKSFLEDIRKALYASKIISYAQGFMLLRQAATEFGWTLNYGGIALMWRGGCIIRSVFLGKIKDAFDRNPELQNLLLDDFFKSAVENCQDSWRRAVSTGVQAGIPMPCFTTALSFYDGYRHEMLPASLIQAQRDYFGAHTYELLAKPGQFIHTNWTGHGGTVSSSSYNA
# [2] = viability loss with induced miR-34 in A549 – imaging, A549 dox-inducible miR-34, nuclei and caspase counts, primary screen (AID 1347080); details: A549 miR-34 inducible, Hoechst nuclei count, 48 h
# [3] = galactose survival enhancers in mitochondrial complex I cybrids – cell-based, galactose medium, ATP luminescence, primary screen (AID 1645843;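 active means z-score of at least 1.8 in each of two replicates, scored against plate mean and spread of sample wells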;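 further: positive z means more ATP and so rescue of galactose-driven cybrid death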); details: complex I mutant cybrid cells, 72 h, stronger effect = higher value
# [4] = compounds altering viability of human ES cells (AID 493140; call rule not given here;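 further: cells exposed to compounds for four days before counting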); details: human embryonic stem cell survival screen; stronger effect = higher value
# [5] = P. berghei load reduction in hepatocytes – cell-based, HepG2, luciferase luminescence, HepG2 viability, primary screen (AID 624349; in the data active means parasite load remaining mostly below about 12%, no sharp cut-off; inactive means mostly above about 10%;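 further: 100% = mean of DMSO negative control wells on the same plate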); details: P. berghei liver stage in HepG2, luciferase luminescence, concentration not given here; parasite load remaining: stronger effect = lower value; viability: measured here: HepG2 viability without parasites
# [6] = MELAS cybrid and Rieske KO viability enhancers – cell-based, MELAS cybrids, Rieske KO mouse fibroblasts, CellTiter-Glo, primary screen (AID 1508586;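 active means mean z-score across replicates of 1.96 or higher in either the MELAS or the Rieske mutant cell line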;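 further: z relative to plate mean and SD of compound and empty wells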); details: low glucose
# [7] = target: NAD(+) hydrolase SARM1 (Homo sapiens) (UniProt Q6SZW1); test: blocking NAD cleavage by SARM1 SAM-TIR – cell lysate, NAD-Glo luminescence (AID 1508614;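 active means compound whose remaining NAD level is above about 45 nM, limit read from the data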); details: SAM-TIR HEK293T lysate NADase, at 1 µM, stronger effect = higher value
# NAD(+) hydrolase SARM1 (Homo sapiens), sequence (Q6SZW1 whole entry, looked up, the tested form may be a part): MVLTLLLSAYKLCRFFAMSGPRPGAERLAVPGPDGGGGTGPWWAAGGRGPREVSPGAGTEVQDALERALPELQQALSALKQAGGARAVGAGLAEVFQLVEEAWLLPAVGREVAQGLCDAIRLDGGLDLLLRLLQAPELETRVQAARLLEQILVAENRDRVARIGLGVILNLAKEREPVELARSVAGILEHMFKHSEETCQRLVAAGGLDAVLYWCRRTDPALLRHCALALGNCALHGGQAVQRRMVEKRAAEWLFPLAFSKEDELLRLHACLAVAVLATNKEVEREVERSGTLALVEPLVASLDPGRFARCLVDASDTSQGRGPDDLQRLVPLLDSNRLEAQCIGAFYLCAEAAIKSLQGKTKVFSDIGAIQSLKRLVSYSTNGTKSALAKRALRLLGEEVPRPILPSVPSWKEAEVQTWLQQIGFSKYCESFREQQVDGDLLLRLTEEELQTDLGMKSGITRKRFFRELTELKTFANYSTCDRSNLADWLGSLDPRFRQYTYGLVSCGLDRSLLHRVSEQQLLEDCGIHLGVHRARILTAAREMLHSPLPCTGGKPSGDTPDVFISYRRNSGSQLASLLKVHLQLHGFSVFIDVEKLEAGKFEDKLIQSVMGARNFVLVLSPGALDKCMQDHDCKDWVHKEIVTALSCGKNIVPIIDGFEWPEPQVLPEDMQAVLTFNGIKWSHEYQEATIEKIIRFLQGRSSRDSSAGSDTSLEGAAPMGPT
# [8] = target: Mitogen-activated protein kinase 7 (Homo sapiens) (UniProt Q13164); test: Gal4-ERK5 driven luciferase induction – cell-based, HTS, primary screen (AID 1508626;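 active means luciferase signal above three times the same-plate solvent-only control wells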;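 further: luciferase driven by Gal4-ERK5 fusion binding five Gal4 sites before minimal TATA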); details: HeLa Gal4-ERK5 transactivation, 18 h, at 5 µM, stronger effect = higher value
# Mitogen-activated protein kinase 7 (Homo sapiens), sequence (Q13164 whole entry, looked up, the tested form may be a part): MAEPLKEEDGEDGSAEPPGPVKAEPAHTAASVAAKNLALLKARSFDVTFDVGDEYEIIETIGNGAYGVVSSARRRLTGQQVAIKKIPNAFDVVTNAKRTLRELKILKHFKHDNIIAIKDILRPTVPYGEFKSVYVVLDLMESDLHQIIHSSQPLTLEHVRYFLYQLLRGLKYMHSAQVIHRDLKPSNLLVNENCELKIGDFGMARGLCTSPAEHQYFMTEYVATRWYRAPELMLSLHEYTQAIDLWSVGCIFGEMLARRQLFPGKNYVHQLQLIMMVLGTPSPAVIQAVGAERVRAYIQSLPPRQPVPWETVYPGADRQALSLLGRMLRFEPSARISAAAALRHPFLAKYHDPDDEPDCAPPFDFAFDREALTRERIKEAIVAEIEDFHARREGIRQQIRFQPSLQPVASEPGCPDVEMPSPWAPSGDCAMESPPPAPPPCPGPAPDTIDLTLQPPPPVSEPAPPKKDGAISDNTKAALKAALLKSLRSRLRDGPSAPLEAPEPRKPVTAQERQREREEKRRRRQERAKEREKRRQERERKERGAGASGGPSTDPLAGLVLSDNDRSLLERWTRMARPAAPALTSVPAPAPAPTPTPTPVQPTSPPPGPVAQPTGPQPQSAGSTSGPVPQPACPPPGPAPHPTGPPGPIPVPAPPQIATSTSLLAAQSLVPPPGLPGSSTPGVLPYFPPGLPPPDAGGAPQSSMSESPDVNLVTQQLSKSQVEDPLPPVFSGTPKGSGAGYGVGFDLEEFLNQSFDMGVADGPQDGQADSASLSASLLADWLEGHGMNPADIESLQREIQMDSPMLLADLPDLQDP
# [9] = viability loss in pontine glioma line – cell-based, JHH-DIPG-1, MIPE4.0, CellTiter-Glo, qHTS, dose response (AID 1347062; cut-off not given, nearly all actives have AC50 up to about 27 µM;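 on AC50: cells exposed to compound for two days before readout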); details: JHH-DIPG-1 viability, CellTiter-Glo ATP luminescence
# [10] = viability loss in pontine glioma line – cell-based, SU-DIPG-IV, MIPE4.0, CellTiter-Glo, qHTS, dose response (AID 1347063; cut-off not given, nearly all actives have AC50 up to about 30 µM;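 further: compound exposure lasted 48 hours before the viability readout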); details: CellTiter-Glo ATP luminescence
# [11] = viability loss in pontine glioma line – cell-based, SU-DIPG-XIII, MIPE4.0, CellTiter-Glo, qHTS, dose response (AID 1347061; cut-off not given, nearly all actives have AC50 up to about 37 µM;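 further: cells exposed to compound for 48 hours before readout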); details: CellTiter-Glo ATP luminescence
# [12] = stronger effect = lower value, cell number ratio, induced over uninduced
# [13] = measured here: relative caspase fold change +Dox/-Dox
# [14] = measured here: total cells with miR-34 induction, stronger effect = lower value
# [15] = measured here: total cells without miR-34 induction
# [16] = MELAS cybrid survival, CellTiter-Glo 48 h, stronger effect = higher value
# [17] = Rieske KO mouse fibroblast survival, CellTiter-Glo 72 h
Structure (SMILES),inhibition [1],"fold change [2, 12]","fold change [2, 13]","cell count [2, 14]","cell count [2, 15]",z-score [3],survival [4],parasite load remaining [5],viability [5],"z-score [6, 16]","z-score [6, 17]",remaining NAD [7],luciferase signal [8],outcome [9],outcome [10],AC50 [11],outcome [11],AC50 [9],AC50 [10]
O=C(O)Cc1nn(Cc2ccc(Br)cc2F)c(=O)c2ccccc12,11.5% (inactive),0.972 (inactive),0.601,8710,8960,0.945 (inactive),–,–,–,–,–,–,–,–,–,–,–,–,–
CC(C)C[C@H]1C(=O)N2CCC[C@H]2[C@]2(O)O[C@](NC(=O)[C@@H]3C=C4c5cccc6[nH]c(Br)c(c56)C[C@H]4N(C)C3)(C(C)C)C(=O)N12,-9.44% (inactive),1.36 (inactive) and 1.09 (inactive),1.68 and 0.668,5460 and 4760,4010 and 4360,-1.32 (inactive) and -1.22 (inactive),29.8 (inactive),105% (inactive),88.9%,-0.164 (inactive),-0.261,10 nM (inactive),200 AU (inactive),–,–,–,–,–,–
CC(C)(O)CC[C@@H](O)[C@](C)(O)[C@H]1CC[C@@]2(O)C3=CC(=O)[C@@H]4C[C@@H](O)[C@@H](O)C[C@]4(C)[C@H]3CC[C@]12C,8% (inactive),–,–,–,–,–,–,–,–,–,–,–,60 AU (inactive),inactive,inactive,–,–,–,–
CC(=O)[C@H]1CC[C@H]2[C@@H]3CCC4=CC(=O)CC[C@]4(C)[C@H]3CC[C@]12C,14.1% (inactive),1.08 (inactive) and 0.812 (inactive) and 0.853 (inactive),0.82 and 1.33 and 1.49,8120 and 7150 and 6560,7520 and 8800 and 7700,-0.485 (inactive) and -1.04 (inactive),8.58 (inactive),–,–,-0.398 (inactive) and 0.245 (inactive),-0.301 and 1.24,10 nM (inactive),28 AU (inactive),inactive,–,1870 nM (active),–,–,–
C[C@@]12C[C@@]3(O)O[C@@H](O1)[C@]1(COC(=O)c4ccccc4)[C@H]3C[C@@]12O[C@@H]1O[C@H](CO)[C@@H](O)[C@H](O)[C@H]1O,-7.19% (inactive),–,–,–,–,–,–,–,–,–,–,–,60 AU (inactive),inactive,–,–,inactive,–,–
O=C(O)c1cc(=O)c2ccccc2[nH]1,9.19% (inactive),1.09 (inactive) and 0.962 (inactive),0.635 and 0.733,10600 and 8100,9680 and 8420,0.335 (inactive) and 0.005 (inactive),–,196% (inactive),68.4%,–,–,–,40 AU (inactive),–,–,–,–,–,–
CN[C@H](CC(C)C)C(=O)N[C@H]1C(=O)N[C@@H](CC(N)=O)C(=O)N[C@H]2C(=O)N[C@H]3C(=O)N[C@H](C(=O)N[C@H](C(=O)O)c4cc(O)cc(O)c4-c4cc3ccc4O)[C@H](O)c3ccc(c(Cl)c3)Oc3cc2cc(c3O[C@@H]2O[C@H](CO)[C@@H](O)[C@H](O)[C@H]2O[C@H]2C[C@](C)(N)[C@H](O)[C@H](C)O2)Oc2ccc(cc2Cl)[C@H]1O,3.51% (inactive),0.946 (inactive),1.32,9810,10400,0.26 (inactive),13.8 (inactive),70.2% (inactive),74.3%,–,–,10 nM (inactive),68 AU (inactive),inactive,inactive,–,inactive,–,–
C[C@H](CCC(=O)O)[C@H]1CC[C@H]2[C@@H]3[C@H](O)C[C@@H]4C[C@H](O)CC[C@]4(C)[C@H]3CC[C@]12C,-1.04% (inactive),0.917 (inactive),1.03,9290,10100,–,11.7 (inactive),42% (inactive) and 91.9% (inactive),46.4% and 85.3%,0.377 (inactive),-0.0721,10 nM (inactive),112 AU (inactive),inactive,inactive,–,inactive,–,–
C[C@H]1O[C@@H](O[C@H]2[C@@H](O)C[C@H](O[C@H]3[C@@H](O)C[C@H](O[C@H]4CC[C@@]5(C)[C@H](CC[C@@H]6[C@@H]5C[C@@H](O)[C@]5(C)[C@@H](C7=CC(=O)OC7)CC[C@]65O)C4)O[C@@H]3C)O[C@@H]2C)C[C@H](O)[C@@H]1O,-1.7% (inactive),0.979 (inactive),2.27,512,523,–,0.667 (inactive),-10.5% (inactive) and 8.38% (inactive),46.2% and 21%,-1.21 (inactive),0.0199,10 nM (inactive),24 AU (inactive),–,–,95.9 nM (active),–,30.3 nM (active),241 nM (active)
CC(C)(S)[C@@H](N)C(=O)O,5.83% (inactive),–,–,–,–,–,–,–,–,–,–,10 nM (inactive),48 AU (inactive),inactive,inactive,–,inactive,–,–
CCC[C@@H]1C[C@@H](C(=O)N[C@@H]([C@H]2O[C@H](SC)[C@H](O)[C@@H](O)[C@H]2O)[C@@H](C)O)N(C)C1,-15.1% (inactive),0.837 (inactive),1.35,8810,10500,-0.14 (inactive),–,63.5% (inactive),128%,0.52 (inactive) and 0.4 (inactive),-0.069 and -0.671,10 nM (inactive),64 AU (inactive),inactive,inactive,–,inactive,–,–
C[C@H]1C[C@H]2[C@@H]3CCC4=CC(=O)C=C[C@]4(C)[C@@]3(F)[C@@H](O)C[C@]2(C)[C@@]1(O)C(=O)CO,-0.85% (inactive),0.813 (inactive),1.45,6320,7770,–,9.67 (inactive),183% (inactive) and 101% (inactive),104% and 71.8%,-0.582 (inactive),-0.299,10 nM (inactive),80 AU (inactive),inactive,inactive,–,inactive,–,–
